Data on one sequence can be found in paper PMC7862700, “An all-to-all approach to the identification of sequence-specific readers for epigenetic DNA modifications on cytosine”.

Holding throughout (test): DAPPL (digital affinity profiling via proximity ligation, sequencing); 10 mM Tris-HCl pH 7.5, 50 mM NaCl, 1 mM DTT, 4% glycerol, room temperature, 30 min; GST-TFs on glutathione beads, 16-mer random dsDNA library, 0.1% formaldehyde crosslink after washing; high values mean tight binding
The target in one test is T1, FLI1 (Homo sapiens, UniProt Q01543 1-452).
T1 sequence: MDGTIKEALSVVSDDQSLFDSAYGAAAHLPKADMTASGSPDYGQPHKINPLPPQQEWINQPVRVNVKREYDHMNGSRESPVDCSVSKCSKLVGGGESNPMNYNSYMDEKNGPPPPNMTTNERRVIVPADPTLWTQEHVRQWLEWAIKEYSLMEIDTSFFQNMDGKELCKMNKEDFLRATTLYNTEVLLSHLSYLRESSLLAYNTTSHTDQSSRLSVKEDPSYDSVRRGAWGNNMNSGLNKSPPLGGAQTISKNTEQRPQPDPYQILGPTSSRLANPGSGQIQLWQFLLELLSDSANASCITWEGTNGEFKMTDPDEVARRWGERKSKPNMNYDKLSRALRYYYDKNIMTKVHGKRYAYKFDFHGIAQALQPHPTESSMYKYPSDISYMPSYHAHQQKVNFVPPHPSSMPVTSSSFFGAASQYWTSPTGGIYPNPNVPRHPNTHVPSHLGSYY
The note with it: protein: recombinant; tags: N-terminal GST; dsDNA, one strand shown. In outline:
(§1)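 Yeast served to express human transcription factors as GST fusions, which were then captured on glutathione beads and labelled with DNA barcodes. Pooled with a tag-only sample, they were incubated with 200 nmole of a 16-mer random double-stranded DNA library for 30 min at room temperature in Tris/NaCl/DTT/glycerol buffer, washed, crosslinked with 0.1% formaldehyde, ligated by proximity, amplified by PCR and sequenced. Dividing each hexamer's read frequency for a factor by its frequency for the tag-only sample gives the binding signal.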

A further test addresses T2, ELK1 (Homo sapiens, UniProt P19419 1-428).
T2 sequence: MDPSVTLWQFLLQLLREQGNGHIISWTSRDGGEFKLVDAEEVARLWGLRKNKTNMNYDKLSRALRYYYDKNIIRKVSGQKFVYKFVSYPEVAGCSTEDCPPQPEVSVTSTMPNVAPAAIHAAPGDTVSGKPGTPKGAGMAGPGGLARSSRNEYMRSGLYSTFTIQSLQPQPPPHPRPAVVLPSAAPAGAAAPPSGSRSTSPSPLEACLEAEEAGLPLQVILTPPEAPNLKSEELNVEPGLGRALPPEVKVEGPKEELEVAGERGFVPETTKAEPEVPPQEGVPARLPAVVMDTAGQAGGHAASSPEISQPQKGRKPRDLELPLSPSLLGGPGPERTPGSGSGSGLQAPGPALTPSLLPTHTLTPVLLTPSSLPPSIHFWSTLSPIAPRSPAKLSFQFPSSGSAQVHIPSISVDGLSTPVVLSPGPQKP
The settings on record: protein: recombinant; tags: N-terminal GST; dsDNA, one strand shown. In outline:
as §1

The target of a further test is T3, GABPA (Homo sapiens, UniProt Q06546 1-454).
T3 sequence: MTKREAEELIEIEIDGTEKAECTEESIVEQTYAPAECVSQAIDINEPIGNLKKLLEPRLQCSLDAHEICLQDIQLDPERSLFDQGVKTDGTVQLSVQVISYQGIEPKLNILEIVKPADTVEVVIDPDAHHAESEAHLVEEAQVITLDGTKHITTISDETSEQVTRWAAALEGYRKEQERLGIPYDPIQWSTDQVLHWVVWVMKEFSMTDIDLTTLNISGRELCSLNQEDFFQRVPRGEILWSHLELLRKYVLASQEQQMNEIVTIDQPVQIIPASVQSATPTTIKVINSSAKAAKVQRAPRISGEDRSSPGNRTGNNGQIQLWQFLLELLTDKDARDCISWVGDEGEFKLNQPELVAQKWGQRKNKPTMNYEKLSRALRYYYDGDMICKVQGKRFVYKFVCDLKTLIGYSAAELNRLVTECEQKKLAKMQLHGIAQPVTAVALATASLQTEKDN
The note with it: protein: recombinant; tags: N-terminal GST; dsDNA, one strand shown. In outline: as §1

For the next test, the target named is T4, ERG (Homo sapiens, UniProt P11308 1-479).
T4 sequence: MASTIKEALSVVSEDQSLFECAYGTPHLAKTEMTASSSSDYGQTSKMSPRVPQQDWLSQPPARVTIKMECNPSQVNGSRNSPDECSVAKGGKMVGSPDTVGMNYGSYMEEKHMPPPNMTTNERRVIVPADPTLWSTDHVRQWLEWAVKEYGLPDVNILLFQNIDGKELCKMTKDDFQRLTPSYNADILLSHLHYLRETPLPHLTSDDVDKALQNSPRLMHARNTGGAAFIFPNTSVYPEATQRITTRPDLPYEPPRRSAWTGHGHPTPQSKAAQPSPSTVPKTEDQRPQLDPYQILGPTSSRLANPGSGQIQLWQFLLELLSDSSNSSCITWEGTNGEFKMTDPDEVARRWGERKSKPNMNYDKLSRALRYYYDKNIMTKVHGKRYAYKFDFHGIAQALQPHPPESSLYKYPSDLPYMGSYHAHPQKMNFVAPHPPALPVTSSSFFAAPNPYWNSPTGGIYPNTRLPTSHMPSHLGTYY
The settings on record: protein: recombinant; tags: N-terminal GST; dsDNA, one strand shown. In a few lines: as §1

The target of a further test is ELF1 (Homo sapiens, UniProt P32519 1-619). The note with it: protein: recombinant; tags: N-terminal GST; dsDNA, one strand shown. In a few lines: as §1
Chain of ELF1 (P32519 whole entry): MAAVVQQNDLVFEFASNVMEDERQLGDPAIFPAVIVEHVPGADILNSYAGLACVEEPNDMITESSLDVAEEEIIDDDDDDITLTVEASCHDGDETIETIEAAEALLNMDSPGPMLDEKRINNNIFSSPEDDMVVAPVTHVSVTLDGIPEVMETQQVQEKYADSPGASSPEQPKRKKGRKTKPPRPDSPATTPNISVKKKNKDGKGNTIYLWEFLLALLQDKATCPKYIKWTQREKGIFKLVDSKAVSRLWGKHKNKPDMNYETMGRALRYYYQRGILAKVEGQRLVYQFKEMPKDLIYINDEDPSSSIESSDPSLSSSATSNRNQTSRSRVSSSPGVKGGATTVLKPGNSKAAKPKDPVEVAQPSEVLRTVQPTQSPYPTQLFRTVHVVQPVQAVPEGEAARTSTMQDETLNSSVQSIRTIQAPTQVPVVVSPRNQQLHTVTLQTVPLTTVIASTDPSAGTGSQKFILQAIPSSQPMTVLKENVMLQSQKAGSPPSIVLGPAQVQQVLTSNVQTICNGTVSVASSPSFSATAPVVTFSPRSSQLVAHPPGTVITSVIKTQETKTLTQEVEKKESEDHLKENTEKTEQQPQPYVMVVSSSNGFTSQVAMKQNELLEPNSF
Another test has as its target T5, EHF (Homo sapiens, UniProt Q9NZC4 1-300).
T5 sequence: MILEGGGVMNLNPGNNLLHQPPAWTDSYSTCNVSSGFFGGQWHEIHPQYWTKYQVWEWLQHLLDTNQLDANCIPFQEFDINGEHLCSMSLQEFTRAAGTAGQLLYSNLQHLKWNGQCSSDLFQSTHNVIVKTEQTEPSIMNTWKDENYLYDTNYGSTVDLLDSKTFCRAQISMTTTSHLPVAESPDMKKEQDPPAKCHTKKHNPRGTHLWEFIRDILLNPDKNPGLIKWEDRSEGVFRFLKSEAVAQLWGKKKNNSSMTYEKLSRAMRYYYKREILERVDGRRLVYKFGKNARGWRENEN
The note with it: protein: recombinant; tags: N-terminal GST; dsDNA, one strand shown. In a few lines: as §1

In a further test the target is SPI1 (Homo sapiens, UniProt P17947 1-270). The note with it: protein: recombinant; tags: N-terminal GST; dsDNA, one strand shown. In a few lines:
as §1

A further test addresses SPIB (Homo sapiens, UniProt Q01892 1-262). The note with it: protein: recombinant; tags: N-terminal GST; dsDNA, one strand shown. In a few lines:
as §1

The target in a further test is T6, FEV (Homo sapiens, UniProt Q99581 1-238).
T6 sequence: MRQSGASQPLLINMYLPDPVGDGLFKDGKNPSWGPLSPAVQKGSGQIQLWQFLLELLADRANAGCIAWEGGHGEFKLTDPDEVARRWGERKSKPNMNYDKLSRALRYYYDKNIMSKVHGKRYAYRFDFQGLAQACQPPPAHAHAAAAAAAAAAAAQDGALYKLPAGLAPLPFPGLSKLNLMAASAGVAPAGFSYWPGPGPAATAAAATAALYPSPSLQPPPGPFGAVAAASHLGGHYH
The settings on record: protein: recombinant; tags: N-terminal GST; dsDNA, one strand shown. In a few lines:
as §1

A further test addresses ETV5 (Homo sapiens, UniProt P41161 1-510). The settings on record: protein: recombinant; tags: N-terminal GST; dsDNA, one strand shown. In a few lines:
as §1

The target in a further test is HSF1 (Homo sapiens, UniProt Q00613 1-529). The note with it: protein: recombinant; tags: N-terminal GST; chain copies: 3; dsDNA, one strand shown. In outline:
as §1

For the next test, the target named is T7, SPIC (Homo sapiens, UniProt Q8N5J4 1-248).
T7 sequence: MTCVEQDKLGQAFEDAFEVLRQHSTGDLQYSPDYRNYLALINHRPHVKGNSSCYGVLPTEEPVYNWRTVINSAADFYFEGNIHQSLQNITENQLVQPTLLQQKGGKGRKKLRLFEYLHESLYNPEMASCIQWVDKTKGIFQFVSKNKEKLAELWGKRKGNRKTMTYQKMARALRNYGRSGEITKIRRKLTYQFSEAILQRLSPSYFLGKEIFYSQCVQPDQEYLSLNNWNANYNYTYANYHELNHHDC
The settings on record: protein: recombinant; tags: N-terminal GST; dsDNA, one strand shown. In a few lines:
as §1

Another test concerns the target ELF4 (Homo sapiens, UniProt Q99607 1-663). The note with it: protein: recombinant; tags: N-terminal GST; dsDNA, one strand shown. In a few lines: as §1
A further test has as its target T8, ELK4 (Homo sapiens, UniProt P28324-2 1-405).
T8 sequence: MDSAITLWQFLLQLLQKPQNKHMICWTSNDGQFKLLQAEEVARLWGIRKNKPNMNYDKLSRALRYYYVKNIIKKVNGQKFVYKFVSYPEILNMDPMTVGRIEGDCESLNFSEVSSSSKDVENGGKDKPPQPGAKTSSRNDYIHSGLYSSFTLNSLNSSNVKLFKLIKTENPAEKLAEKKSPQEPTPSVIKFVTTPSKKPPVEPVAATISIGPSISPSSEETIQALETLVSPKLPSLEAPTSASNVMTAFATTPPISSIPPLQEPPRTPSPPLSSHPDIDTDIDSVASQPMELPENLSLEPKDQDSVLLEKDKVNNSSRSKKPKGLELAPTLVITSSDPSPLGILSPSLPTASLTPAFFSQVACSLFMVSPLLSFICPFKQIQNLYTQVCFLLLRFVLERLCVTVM
The settings on record: protein: recombinant; tags: N-terminal GST; dsDNA, one strand shown. In a few lines: as §1

In the next test the target is T9, ETV2 (Homo sapiens, UniProt O00321 1-342).
T9 sequence: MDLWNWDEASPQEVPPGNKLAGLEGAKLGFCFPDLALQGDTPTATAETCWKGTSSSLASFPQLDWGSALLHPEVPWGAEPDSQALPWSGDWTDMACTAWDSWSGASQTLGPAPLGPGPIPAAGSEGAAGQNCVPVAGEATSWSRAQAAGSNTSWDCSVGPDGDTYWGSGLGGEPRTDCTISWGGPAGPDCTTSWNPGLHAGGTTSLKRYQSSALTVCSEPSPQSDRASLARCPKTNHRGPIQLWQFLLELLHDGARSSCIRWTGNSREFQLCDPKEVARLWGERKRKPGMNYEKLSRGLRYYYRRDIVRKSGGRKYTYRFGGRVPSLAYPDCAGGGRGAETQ
The note with it: protein: recombinant; tags: N-terminal GST; dsDNA, one strand shown. In outline:
as §1

The next test deals with CRX (Homo sapiens, UniProt O43186 1-299). The settings on record: protein: recombinant; tags: N-terminal GST; dsDNA, one strand shown. In outline: as §1
Chain of CRX (O43186 whole entry): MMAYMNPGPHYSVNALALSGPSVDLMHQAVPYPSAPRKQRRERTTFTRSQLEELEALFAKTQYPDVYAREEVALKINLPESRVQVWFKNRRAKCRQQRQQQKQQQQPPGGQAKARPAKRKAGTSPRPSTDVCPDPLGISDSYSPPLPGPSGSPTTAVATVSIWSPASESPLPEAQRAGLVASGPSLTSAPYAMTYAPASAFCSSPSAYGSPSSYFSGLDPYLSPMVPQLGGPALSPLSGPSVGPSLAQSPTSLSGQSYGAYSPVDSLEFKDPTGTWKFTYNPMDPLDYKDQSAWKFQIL
The next test deals with ETV1 (Homo sapiens, UniProt P50549 1-477). The settings on record: protein: recombinant; tags: N-terminal GST; dsDNA, one strand shown. In outline:
as §1

Chain of ELF4 (Q99607 whole entry): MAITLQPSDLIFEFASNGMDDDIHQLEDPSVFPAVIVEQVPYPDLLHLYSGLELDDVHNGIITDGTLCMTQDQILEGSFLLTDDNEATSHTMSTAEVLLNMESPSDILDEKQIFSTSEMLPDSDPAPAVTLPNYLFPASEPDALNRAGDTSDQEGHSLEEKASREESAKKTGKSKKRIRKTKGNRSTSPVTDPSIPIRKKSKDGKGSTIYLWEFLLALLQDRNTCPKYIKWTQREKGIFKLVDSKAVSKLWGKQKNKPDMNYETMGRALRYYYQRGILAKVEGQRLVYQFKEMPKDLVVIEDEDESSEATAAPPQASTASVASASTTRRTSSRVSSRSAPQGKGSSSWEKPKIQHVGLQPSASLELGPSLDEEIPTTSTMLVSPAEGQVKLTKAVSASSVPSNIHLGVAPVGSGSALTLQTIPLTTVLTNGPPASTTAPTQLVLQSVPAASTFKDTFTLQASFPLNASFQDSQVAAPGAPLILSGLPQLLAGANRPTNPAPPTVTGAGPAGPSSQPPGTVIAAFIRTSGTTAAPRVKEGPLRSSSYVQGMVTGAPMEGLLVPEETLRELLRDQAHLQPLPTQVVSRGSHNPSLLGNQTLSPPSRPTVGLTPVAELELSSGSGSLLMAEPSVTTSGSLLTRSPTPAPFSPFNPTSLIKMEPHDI
Chain of ETV1 (P50549 whole entry): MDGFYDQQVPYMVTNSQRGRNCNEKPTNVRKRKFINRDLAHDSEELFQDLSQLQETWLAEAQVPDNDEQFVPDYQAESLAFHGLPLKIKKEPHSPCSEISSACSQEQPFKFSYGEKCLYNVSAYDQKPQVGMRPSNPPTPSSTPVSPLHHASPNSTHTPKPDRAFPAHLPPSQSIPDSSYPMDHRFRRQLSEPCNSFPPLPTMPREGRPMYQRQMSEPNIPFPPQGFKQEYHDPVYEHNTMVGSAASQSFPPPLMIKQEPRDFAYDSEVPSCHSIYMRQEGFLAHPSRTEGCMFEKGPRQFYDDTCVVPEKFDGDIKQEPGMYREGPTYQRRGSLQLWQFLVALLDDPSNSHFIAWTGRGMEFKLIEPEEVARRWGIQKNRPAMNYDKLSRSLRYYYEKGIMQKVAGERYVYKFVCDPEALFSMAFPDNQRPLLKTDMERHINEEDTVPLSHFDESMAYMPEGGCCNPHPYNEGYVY
Chain of HSF1 (Q00613 whole entry): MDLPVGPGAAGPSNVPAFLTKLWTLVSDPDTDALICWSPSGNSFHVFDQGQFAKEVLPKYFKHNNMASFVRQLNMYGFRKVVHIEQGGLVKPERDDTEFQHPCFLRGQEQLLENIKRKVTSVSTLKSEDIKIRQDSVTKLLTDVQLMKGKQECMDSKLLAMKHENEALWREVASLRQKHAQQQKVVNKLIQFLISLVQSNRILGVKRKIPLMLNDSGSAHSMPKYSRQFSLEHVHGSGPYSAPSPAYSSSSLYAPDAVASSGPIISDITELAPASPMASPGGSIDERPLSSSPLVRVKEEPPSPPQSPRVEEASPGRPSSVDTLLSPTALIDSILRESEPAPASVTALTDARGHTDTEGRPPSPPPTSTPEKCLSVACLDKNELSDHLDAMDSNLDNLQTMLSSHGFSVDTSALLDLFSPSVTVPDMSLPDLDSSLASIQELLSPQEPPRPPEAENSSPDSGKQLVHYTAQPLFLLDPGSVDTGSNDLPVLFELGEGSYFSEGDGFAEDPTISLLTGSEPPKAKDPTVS
Chain of SPIB (Q01892 whole entry): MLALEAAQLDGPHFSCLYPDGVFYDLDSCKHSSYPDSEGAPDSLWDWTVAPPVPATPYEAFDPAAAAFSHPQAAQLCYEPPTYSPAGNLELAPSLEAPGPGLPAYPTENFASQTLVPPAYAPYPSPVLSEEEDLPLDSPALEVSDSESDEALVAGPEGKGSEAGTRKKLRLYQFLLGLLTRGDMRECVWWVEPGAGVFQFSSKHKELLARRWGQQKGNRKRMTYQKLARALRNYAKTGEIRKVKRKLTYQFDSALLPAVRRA
Chain of ETV5 (P41161 whole entry): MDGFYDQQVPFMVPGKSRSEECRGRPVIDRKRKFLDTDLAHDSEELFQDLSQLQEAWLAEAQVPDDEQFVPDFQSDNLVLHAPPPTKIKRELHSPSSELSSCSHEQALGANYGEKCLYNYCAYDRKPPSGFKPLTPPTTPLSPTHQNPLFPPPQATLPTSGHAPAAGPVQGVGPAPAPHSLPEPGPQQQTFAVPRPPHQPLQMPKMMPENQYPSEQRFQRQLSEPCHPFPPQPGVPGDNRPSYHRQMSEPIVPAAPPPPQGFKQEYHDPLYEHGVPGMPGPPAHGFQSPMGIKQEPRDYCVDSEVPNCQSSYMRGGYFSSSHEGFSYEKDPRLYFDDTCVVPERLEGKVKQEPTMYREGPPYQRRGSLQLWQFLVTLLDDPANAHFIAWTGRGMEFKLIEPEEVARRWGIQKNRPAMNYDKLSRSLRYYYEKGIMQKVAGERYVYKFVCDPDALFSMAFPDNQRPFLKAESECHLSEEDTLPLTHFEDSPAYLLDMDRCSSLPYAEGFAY

Regarding GATTTG, the binding signal with FLI1 was 1.24 fold enrichment (6-mer frequency, TF over GST control); in the test with ELK1 it was 1.16 fold enrichment (6-mer frequency, TF over GST control); with GABPA, 1.22 fold enrichment (6-mer frequency, TF over GST control); with ERG, 1.11 fold enrichment (6-mer frequency, TF over GST control); with ELF1, 1.12 fold enrichment (6-mer frequency, TF over GST control); with EHF, 1.11 fold enrichment (6-mer frequency, TF over GST control). Also, the binding signal with SPI1 is 1.08 fold enrichment (6-mer frequency, TF over GST control); with SPIB, 1.12 fold enrichment (6-mer frequency, TF over GST control); with FEV, 1.11 fold enrichment (6-mer frequency, TF over GST control); in the test with ETV5, 1.25 fold enrichment (6-mer frequency, TF over GST control); with HSF1, 1.39 fold enrichment (6-mer frequency, TF over GST control); in the test with SPIC it was 1.17 fold enrichment (6-mer frequency, TF over GST control). The binding signal is 1.13 fold enrichment (6-mer frequency, TF over GST control) with ELF4; 1.19 fold enrichment (6-mer frequency, TF over GST control) with ELK4; 1.19 fold enrichment (6-mer frequency, TF over GST control) with ETV2; 1.78 fold enrichment (6-mer frequency, TF over GST control) with CRX; 1.14 fold enrichment (6-mer frequency, TF over GST control) with ETV1.
